Shown are actives, neighbours in structure and some others; about 15% of the full set was active somewhere.
12-LOX inh = ALOX12 (human) lipoxygenase inhibition; P18054; purified 12hLO, xylenol orange hydroperoxide absorbance; Potency, µM (top dose mostly 108 µM), most hits filed as inhibitors; hit rate 1.1% among 580,000; AID 1671190
Target sequence (P18054 whole entry, looked up): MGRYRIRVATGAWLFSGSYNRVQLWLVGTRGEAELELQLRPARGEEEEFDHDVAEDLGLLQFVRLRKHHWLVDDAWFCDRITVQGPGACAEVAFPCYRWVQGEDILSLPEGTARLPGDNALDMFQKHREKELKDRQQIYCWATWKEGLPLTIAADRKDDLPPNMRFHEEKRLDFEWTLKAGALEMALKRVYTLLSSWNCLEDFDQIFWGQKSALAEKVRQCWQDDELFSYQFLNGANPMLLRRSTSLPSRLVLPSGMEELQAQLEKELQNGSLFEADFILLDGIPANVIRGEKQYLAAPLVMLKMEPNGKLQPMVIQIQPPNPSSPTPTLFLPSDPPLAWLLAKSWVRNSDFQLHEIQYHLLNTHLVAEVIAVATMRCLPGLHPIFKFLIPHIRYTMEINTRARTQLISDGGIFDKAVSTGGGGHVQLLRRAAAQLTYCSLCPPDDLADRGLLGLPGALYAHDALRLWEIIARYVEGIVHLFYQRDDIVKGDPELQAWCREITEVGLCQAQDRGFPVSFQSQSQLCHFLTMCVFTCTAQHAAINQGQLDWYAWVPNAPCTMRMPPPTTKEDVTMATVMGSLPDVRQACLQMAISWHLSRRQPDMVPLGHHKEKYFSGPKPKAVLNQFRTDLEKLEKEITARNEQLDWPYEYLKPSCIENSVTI
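Purified human 12hLO (150 nM final) in 25 mM Hepes, 0.01% Triton X-100, pH 7.0 was preincubated 15 min at room temperature with compound. Then 40 uM arachidonic acid was added, 30 min. Hydroperoxide was read by Fe-XO absorbance ratio 573/405 nm.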
RORgamma inh = ROR gamma (mouse) transcription inhibition | Drosophila S2 Gal4-RORgamma UAS-luciferase reporter, 20 h | Potency, µM (doses to about 53.6 µM), actives largely listed as inhibitors | hit rate 5.4% among 310,000; further: nearly all actives have a fitted effect of over 60% in size
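Read-out: Photinus luciferase luminescence; inhibitors lower reporter signal. Insect Schneider cells with Gal4-ROR gamma fusion under metallothionein promoter, UAS reporter; 700 uM final copper sulfate induction, 20 hr, ambient temperature.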
VP16 counter = Gal4-VP16 reporter inhibition counter-screen; Drosophila S2 Gal4-VP16 UAS-luciferase, luminescence, 20 h; Potency, µM (doses to about 53.6 µM), actives largely listed as inhibitors; hit rate 3.5% among 310,000;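 further: Gal4-VP16 expression switched on by copper sulfate through the metallothionein promoter; nearly all actives have a fitted effect of over 50% in size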
ELG1 repair inh = ELG1-dependent DNA repair inhibition. Potency, µM (titrated, usually from 46.1 µM), most hits filed as inhibitors. AID 504467. HEK293T ELG1-luciferase reporter, luminescence, 16 h; DNA damage induced by 5-fluorouridine. hit rate 2.3% among 330,000; further: nearly all actives have a fitted effect of over 55% in size
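Reporter activity after DNA damage by 5-fluorouridine is monitored. Compound-treated cells incubate 16 hr at 37 °C, then ONE-Glo is added for 30 min before luminescence reading.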
DT40 TDP1 no CPT = qHTS for Inhibitors of human tyrosyl-DNA phosphodiesterase 1 (TDP1): qHTS in cells in absence of CPT. DT40 Tdp1-/- hTDP1 cells, no CPT, ATP luminescence, 48 h. Potency, µM (doses to about 46.2 µM), usual class: inhibitors. hit rate 15% among 420,000. AID 686978, 2013; further: nearly all actives have a fitted effect of over 55% in size
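Chicken DT40 Tdp1-/- cells complemented with human TDP1, screened without camptothecin (DMSO vehicle only), 400 cells/well. Compounds pin-transferred, cells incubated at 37 °C for at least 48 hr. Growth read as ATP-dependent luminescence (CellTiter-Glo, 30 min at RT).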
TDP1 cell CPT = growth inhibition of DT40 Tdp1-/-;hTDP1 cells with camptothecin (screen for TDP1 inhibitors) | chicken DT40 Tdp1-/-;hTDP1 cells + 20 nM CPT, ATP luminescence, 48 h | Potency, µM (highest dose often 46.2 µM), most hits filed as inhibitors | hit rate 12% among 420,000 | AID 686979; further: nearly all actives have a fitted effect of over 55% in size
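Chicken DT40 Tdp1-/- cells stably complemented with human TDP1 were seeded at 400 cells/well in medium containing 20 nM camptothecin, exposed to pin-transferred compounds, and grown at 37 °C for at least 48 hr. Viability was read as ATP luminescence.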
Each line names hits and unclear results; the compound was inactive in the other large screens. The call rests on the fitted dose curve; in most records, active means well fitted curve in the direction sought with a large enough effect; inconclusive means small, poorly fitted or top-dose-only effect, or another doubt; inactive means no such curve, though single readings can be large; an effect the other way counts as inactive or inconclusive.

c1ccc(-c2sc3ccccc3c2-c2ccc(OCCN3CCCCC3)cc2)cc1	DT40 TDP1 no CPT inconclusive, TDP1 cell CPT inconclusive (no result: RORgamma inh, VP16 counter)
COc1ccc(-c2nc3scc(CCNS(=O)(=O)c4ccc(F)c(C(F)(F)F)c4)n3n2)cc1OC	DT40 TDP1 no CPT 13µM, TDP1 cell CPT 14.6µM (no result: RORgamma inh, VP16 counter, ELG1 repair inh)
COc1cc(NC(=O)Nc2cccc(C(C)=O)c2)cc(OC)c1OC	ELG1 repair inh inconclusive
Cc1ccc(NC(=O)c2c3c(nc4ccccc24)CCC3)cc1S(=O)(=O)N(C)C	DT40 TDP1 no CPT inconclusive, TDP1 cell CPT 16.4µM
C=C(C)Cn1c(SCC(=O)Nc2cccc(Cl)c2)nc2sc3c(c2c1=O)CCCC3	DT40 TDP1 no CPT 14.6µM, TDP1 cell CPT inconclusive (no result: RORgamma inh, VP16 counter, ELG1 repair inh)
CNc1c(Br)cc(/C=C2\C=Cc3ccccc32)cc1Br	DT40 TDP1 no CPT inconclusive (no result: 12-LOX inh, RORgamma inh, VP16 counter, ELG1 repair inh)
CCOc1cc(C2NC(=O)c3c(sc4c3CCN(C)C4)N2)ccc1OC(=O)c1ccc(F)cc1 (centres undefined)	none (no result: RORgamma inh, VP16 counter, ELG1 repair inh)
Cc1ccc(NC(=O)c2ccc3ccccc3n2)cc1C	none (no result: RORgamma inh, VP16 counter, ELG1 repair inh, DT40 TDP1 no CPT, TDP1 cell CPT)
Cc1cccc2nc(-c3cccnc3)c(Nc3ccc(C(C)C)cc3)n12	DT40 TDP1 no CPT 16µM, TDP1 cell CPT inconclusive (no result: RORgamma inh, VP16 counter, ELG1 repair inh)
CN(C)CCNC1CCN(C)CC1	none (no result: RORgamma inh, VP16 counter, ELG1 repair inh, DT40 TDP1 no CPT, TDP1 cell CPT)
COCCN1C(=O)CS(=O)C12CCN(C(=O)c1ccc3cc[nH]c3c1)CC2 (centres undefined)	none (no result: RORgamma inh, VP16 counter, ELG1 repair inh, DT40 TDP1 no CPT, TDP1 cell CPT)
Cn1c(=O)c2c(SCC(=O)NCc3ccco3)nc(-c3ccccc3Cl)nc2n(C)c1=O	12-LOX inh inconclusive, DT40 TDP1 no CPT 23µM, TDP1 cell CPT inconclusive
COc1ccc(/C(C)=N/Nc2nc3ccccc3nc2C)cc1OC	12-LOX inh inconclusive, RORgamma inh 4.47µM, VP16 counter inconclusive, ELG1 repair inh inconclusive, DT40 TDP1 no CPT inconclusive, TDP1 cell CPT inconclusive
CCN(CC)c1ccc(/C=N/N=C(N)N)c(O)c1	DT40 TDP1 no CPT 0.651µM, TDP1 cell CPT 0.651µM
Cc1cc(C=C(C#N)C#N)c(C)n1-c1ccncc1	none (no result: RORgamma inh, VP16 counter, ELG1 repair inh, DT40 TDP1 no CPT, TDP1 cell CPT)
CN(C)CC[C@H](CSc1ccccc1)Nc1ccc(S(=O)(=O)NC(=O)c2ccc(N3CCN(Cc4ccccc4-c4ccc(Cl)cc4)CC3)cc2)cc1[N+](=O)[O-]	none (no result: RORgamma inh, VP16 counter, ELG1 repair inh, DT40 TDP1 no CPT, TDP1 cell CPT)
COc1ccc(-n2nc3ccc(N)cc3n2)cc1	12-LOX inh inconclusive, DT40 TDP1 no CPT inconclusive, TDP1 cell CPT 16µM (no result: RORgamma inh, VP16 counter, ELG1 repair inh)
Cn1cc(/C=C(\NC(=O)c2ccco2)C(=O)NCCO)c2ccccc21	none (no result: RORgamma inh, VP16 counter, ELG1 repair inh, DT40 TDP1 no CPT, TDP1 cell CPT)
CCCNC(=O)N1CCCC(c2nc(-c3cccnc3)no2)CCNC(=O)CC1 (centres undefined)	none (no result: RORgamma inh, VP16 counter, ELG1 repair inh, DT40 TDP1 no CPT, TDP1 cell CPT)
Cc1sccc1/C=N/NC(=O)C1CC1	none (no result: RORgamma inh, VP16 counter, ELG1 repair inh, DT40 TDP1 no CPT, TDP1 cell CPT)
COc1ccc(-c2nc(Nc3ccccc3C)c3ccccc3n2)cc1	none (no result: RORgamma inh, VP16 counter, ELG1 repair inh, DT40 TDP1 no CPT, TDP1 cell CPT)
COc1cc(/C=N/n2cnnc2)ccc1Oc1nc(Cl)ncc1F	RORgamma inh inconclusive, VP16 counter inconclusive, ELG1 repair inh inconclusive, DT40 TDP1 no CPT inconclusive, TDP1 cell CPT 16.4µM
COc1ccc(-c2cn3c(n2)sc2cc(C(=O)Nc4c(C)cccc4C)ccc23)cc1	DT40 TDP1 no CPT 9.2µM, TDP1 cell CPT 13µM (no result: RORgamma inh, VP16 counter, ELG1 repair inh)
O=C1NC(c2ccccn2)Nc2sc3c(c21)CCC3 (centres undefined)	RORgamma inh 14.1µM, VP16 counter inconclusive, ELG1 repair inh inconclusive, DT40 TDP1 no CPT inconclusive
CCn1c(C(O)c2cccc(OC)c2OC)nc2ccccc21 (centres undefined)	RORgamma inh inconclusive
CCn1nc(C)cc1C(=O)N1CCCN(Cc2ccc(F)cc2)C(C(C)C)C1 (centres undefined)	none (no result: RORgamma inh, VP16 counter, ELG1 repair inh, DT40 TDP1 no CPT, TDP1 cell CPT)
COc1ccc(C2c3ccc4ccccc4c3Oc3ncn(CCN4CCOCC4)c(=N)c32)cc1 (centres undefined)	12-LOX inh inconclusive, VP16 counter inconclusive, DT40 TDP1 no CPT inconclusive, TDP1 cell CPT 23.1µM
CCOC(=O)c1cccc(NC(=O)Cc2ccc(NC(=O)N3CCCCc4ccccc43)cc2)c1	DT40 TDP1 no CPT 4.6µM, TDP1 cell CPT 5.2µM (no result: RORgamma inh, VP16 counter, ELG1 repair inh)
Cc1ccc(-n2nc(CO)c(C(=O)NCc3cccs3)n2)cc1	12-LOX inh inconclusive (no result: RORgamma inh, VP16 counter, ELG1 repair inh)

Source: PubChem BioAssay
